Measurements: paper PMC7862700, “An all-to-all approach to the identification of sequence-specific readers for epigenetic DNA modifications on cytosine”

Experiments:
Test in all cases: DAPPL (digital affinity profiling via proximity ligation, sequencing); 10 mM Tris-HCl pH 7.5, 50 mM NaCl, 1 mM DTT, 4% glycerol, room temperature, 30 min; GST-TFs on glutathione beads, 16-mer random dsDNA library, 0.1% formaldehyde crosslink after washing; high values mean tight binding
Conditions in all cases: protein: recombinant; tags: N-terminal GST; dsDNA, one strand shown
FLI1 = target: T1, FLI1 (Homo sapiens, UniProt Q01543 1-452)
T1 sequence: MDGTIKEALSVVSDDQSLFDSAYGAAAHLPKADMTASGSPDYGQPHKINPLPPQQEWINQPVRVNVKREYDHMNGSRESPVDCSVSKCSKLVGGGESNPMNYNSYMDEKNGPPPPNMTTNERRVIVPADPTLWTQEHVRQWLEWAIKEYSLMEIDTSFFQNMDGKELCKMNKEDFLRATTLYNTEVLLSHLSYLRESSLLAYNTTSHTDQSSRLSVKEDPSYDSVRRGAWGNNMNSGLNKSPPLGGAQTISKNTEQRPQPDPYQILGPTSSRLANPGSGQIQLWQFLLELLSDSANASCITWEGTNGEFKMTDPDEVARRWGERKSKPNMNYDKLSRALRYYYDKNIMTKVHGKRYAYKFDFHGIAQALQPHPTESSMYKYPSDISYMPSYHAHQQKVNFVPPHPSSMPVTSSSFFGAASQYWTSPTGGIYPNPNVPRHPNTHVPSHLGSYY
Method in brief: (§1)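 Pools of DNA-barcoded human transcription factors, expressed in yeast as GST fusions on glutathione beads and combined with a tag-only sample, were incubated with 200 nmole of a 16-mer random double-stranded DNA library. Incubation took 30 min at room temperature in Tris/NaCl/DTT/glycerol buffer and was followed by washing, 0.1% formaldehyde crosslinking, proximity ligation (BsaI/T4 ligase, 1 h, 37 °C), PCR amplification and sequencing on an Illumina NextSeq500. Binding signal is the ratio of a hexamer's read frequency for a factor to its frequency for the tag-only sample.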

ELK1 = target: T2, ELK1 (Homo sapiens, UniProt P19419 1-428)
T2 sequence: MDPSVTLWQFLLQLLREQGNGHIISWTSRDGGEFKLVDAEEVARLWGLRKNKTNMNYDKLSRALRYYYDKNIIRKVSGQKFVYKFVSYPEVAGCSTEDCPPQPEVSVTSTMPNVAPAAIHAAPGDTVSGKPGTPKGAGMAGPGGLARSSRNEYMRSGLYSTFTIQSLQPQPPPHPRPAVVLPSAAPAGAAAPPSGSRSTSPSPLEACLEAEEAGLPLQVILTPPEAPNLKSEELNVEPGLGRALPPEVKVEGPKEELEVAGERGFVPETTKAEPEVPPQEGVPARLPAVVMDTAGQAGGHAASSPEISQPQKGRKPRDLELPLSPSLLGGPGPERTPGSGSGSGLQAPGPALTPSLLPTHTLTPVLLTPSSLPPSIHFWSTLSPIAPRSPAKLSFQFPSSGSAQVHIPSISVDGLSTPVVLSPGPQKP
Method in brief: as §1

GABPA = target: T3, GABPA (Homo sapiens, UniProt Q06546 1-454)
T3 sequence: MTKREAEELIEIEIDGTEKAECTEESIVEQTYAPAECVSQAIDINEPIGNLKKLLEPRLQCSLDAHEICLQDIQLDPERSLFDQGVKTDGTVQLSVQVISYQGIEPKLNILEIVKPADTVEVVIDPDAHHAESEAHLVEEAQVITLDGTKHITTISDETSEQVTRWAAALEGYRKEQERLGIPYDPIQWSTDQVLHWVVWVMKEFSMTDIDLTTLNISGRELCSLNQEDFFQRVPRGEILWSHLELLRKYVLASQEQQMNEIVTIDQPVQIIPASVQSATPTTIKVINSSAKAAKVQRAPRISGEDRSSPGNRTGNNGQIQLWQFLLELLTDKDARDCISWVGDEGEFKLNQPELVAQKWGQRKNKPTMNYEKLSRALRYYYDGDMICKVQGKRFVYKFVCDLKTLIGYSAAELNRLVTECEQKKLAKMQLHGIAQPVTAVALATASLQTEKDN
Method in brief: as §1

ERG = target: T4, ERG (Homo sapiens, UniProt P11308 1-479)
T4 sequence: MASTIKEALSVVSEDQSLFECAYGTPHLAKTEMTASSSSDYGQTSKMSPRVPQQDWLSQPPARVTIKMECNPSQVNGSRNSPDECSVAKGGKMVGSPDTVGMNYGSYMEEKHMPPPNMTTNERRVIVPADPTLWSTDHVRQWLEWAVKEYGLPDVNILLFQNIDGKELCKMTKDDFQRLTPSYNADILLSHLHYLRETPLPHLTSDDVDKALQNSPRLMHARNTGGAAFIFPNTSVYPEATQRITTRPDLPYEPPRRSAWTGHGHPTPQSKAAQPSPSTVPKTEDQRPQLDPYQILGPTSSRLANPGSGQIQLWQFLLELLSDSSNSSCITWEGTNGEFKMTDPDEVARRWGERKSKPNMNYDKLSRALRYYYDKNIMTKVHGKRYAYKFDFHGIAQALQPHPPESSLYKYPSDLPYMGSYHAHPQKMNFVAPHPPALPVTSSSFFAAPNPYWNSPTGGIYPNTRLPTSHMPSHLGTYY
Method in brief: as §1

ELF1 = ELF1 (Homo sapiens, UniProt P32519 1-619)
Sequence of ELF1 (P32519 whole entry): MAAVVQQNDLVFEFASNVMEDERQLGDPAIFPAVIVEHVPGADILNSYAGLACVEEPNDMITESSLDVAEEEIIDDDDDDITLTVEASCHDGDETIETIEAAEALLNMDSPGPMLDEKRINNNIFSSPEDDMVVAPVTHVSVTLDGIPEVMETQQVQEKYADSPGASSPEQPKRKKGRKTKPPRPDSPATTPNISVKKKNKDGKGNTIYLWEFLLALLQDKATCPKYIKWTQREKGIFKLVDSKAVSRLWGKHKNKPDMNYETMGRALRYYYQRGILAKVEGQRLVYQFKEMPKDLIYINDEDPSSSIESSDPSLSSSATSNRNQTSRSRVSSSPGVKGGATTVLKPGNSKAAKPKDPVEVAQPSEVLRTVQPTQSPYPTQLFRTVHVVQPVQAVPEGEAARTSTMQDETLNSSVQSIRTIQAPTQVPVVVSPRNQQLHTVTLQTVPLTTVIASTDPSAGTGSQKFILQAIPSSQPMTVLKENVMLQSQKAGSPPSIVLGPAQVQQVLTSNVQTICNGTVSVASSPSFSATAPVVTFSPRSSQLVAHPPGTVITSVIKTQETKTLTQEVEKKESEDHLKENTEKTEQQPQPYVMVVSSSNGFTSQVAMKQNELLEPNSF
Method in brief: as §1

EHF = target: T5, EHF (Homo sapiens, UniProt Q9NZC4 1-300)
T5 sequence: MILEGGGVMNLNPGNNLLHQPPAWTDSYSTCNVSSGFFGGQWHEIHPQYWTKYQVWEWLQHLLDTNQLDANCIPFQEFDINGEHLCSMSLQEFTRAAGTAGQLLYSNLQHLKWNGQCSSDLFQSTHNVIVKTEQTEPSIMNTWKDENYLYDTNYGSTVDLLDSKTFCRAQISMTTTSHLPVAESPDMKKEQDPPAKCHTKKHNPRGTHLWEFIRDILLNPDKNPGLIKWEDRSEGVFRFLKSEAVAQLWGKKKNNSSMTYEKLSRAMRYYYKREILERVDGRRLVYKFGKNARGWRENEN
Method in brief: as §1

SPI1 = SPI1 (Homo sapiens, UniProt P17947 1-270)
Method in brief: as §1

SPIB = SPIB (Homo sapiens, UniProt Q01892 1-262)
Sequence of SPIB (Q01892 whole entry): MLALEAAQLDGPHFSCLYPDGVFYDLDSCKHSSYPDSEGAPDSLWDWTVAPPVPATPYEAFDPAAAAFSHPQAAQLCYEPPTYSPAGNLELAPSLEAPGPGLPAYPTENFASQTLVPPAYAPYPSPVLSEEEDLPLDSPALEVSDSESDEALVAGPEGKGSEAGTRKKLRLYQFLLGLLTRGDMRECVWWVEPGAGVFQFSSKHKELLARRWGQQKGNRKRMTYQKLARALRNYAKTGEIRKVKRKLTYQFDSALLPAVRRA
Method in brief: as §1

ELK3 = target: T6, ELK3 (Homo sapiens, UniProt P41970 1-407)
T6 sequence: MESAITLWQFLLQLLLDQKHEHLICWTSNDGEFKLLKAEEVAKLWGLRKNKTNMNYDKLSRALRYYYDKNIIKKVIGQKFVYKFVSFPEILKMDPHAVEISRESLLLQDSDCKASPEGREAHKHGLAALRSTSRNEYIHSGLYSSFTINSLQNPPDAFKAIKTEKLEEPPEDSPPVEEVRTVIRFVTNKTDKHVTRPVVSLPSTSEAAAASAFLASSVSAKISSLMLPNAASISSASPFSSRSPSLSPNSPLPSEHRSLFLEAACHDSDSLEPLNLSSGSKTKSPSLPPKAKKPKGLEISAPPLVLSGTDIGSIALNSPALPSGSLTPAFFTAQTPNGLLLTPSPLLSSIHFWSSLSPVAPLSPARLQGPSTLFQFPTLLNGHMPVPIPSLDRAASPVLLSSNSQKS
Method in brief: as §1

Row | Sequence | binding signal (FLI1) | binding signal (ELK1) | binding signal (GABPA) | binding signal (ERG) | binding signal (ELF1) | binding signal (EHF) | binding signal (SPI1) | binding signal (SPIB) | binding signal (ELK3)
1 | ATGCGG | 1.3 fold enrichment (6-mer frequency, TF over GST control) | 1.22 fold enrichment (6-mer frequency, TF over GST control) | 1.2 fold enrichment (6-mer frequency, TF over GST control) | 1.22 fold enrichment (6-mer frequency, TF over GST control) | 1.2 fold enrichment (6-mer frequency, TF over GST control) | 1.31 fold enrichment (6-mer frequency, TF over GST control) | 1.56 fold enrichment (6-mer frequency, TF over GST control) | 1.32 fold enrichment (6-mer frequency, TF over GST control) | 1.23 fold enrichment (6-mer frequency, TF over GST control)
2 | CAACTA | 1.24 fold enrichment (6-mer frequency, TF over GST control) | 1.31 fold enrichment (6-mer frequency, TF over GST control) | 1.37 fold enrichment (6-mer frequency, TF over GST control) | 1.3 fold enrichment (6-mer frequency, TF over GST control) | 1.38 fold enrichment (6-mer frequency, TF over GST control) | 1.27 fold enrichment (6-mer frequency, TF over GST control) | 1.28 fold enrichment (6-mer frequency, TF over GST control) | 1.24 fold enrichment (6-mer frequency, TF over GST control) | 1.25 fold enrichment (6-mer frequency, TF over GST control)
3 | TACAAC | 1.16 fold enrichment (6-mer frequency, TF over GST control) | 1.17 fold enrichment (6-mer frequency, TF over GST control) | 1.16 fold enrichment (6-mer frequency, TF over GST control) | 1.14 fold enrichment (6-mer frequency, TF over GST control) | 1.16 fold enrichment (6-mer frequency, TF over GST control) | 1.14 fold enrichment (6-mer frequency, TF over GST control) | 1.08 fold enrichment (6-mer frequency, TF over GST control) | 1.18 fold enrichment (6-mer frequency, TF over GST control) | 1.23 fold enrichment (6-mer frequency, TF over GST control)
4 | CGACCT | 1.44 fold enrichment (6-mer frequency, TF over GST control) | 1.44 fold enrichment (6-mer frequency, TF over GST control) | 1.54 fold enrichment (6-mer frequency, TF over GST control) | 1.46 fold enrichment (6-mer frequency, TF over GST control) | 1.6 fold enrichment (6-mer frequency, TF over GST control) | 1.39 fold enrichment (6-mer frequency, TF over GST control) | 1.4 fold enrichment (6-mer frequency, TF over GST control) | 1.63 fold enrichment (6-mer frequency, TF over GST control) | 1.7 fold enrichment (6-mer frequency, TF over GST control)
5 | CCGCCA | 1.38 fold enrichment (6-mer frequency, TF over GST control) | 1.31 fold enrichment (6-mer frequency, TF over GST control) | 1.29 fold enrichment (6-mer frequency, TF over GST control) | 1.3 fold enrichment (6-mer frequency, TF over GST control) | 1.32 fold enrichment (6-mer frequency, TF over GST control) | 1.37 fold enrichment (6-mer frequency, TF over GST control) | 1.3 fold enrichment (6-mer frequency, TF over GST control) | 1.09 fold enrichment (6-mer frequency, TF over GST control) | 1.34 fold enrichment (6-mer frequency, TF over GST control)
6 | ATTGGG | 1.23 fold enrichment (6-mer frequency, TF over GST control) | 1.24 fold enrichment (6-mer frequency, TF over GST control) | 1.33 fold enrichment (6-mer frequency, TF over GST control) | 1.13 fold enrichment (6-mer frequency, TF over GST control) | 1.21 fold enrichment (6-mer frequency, TF over GST control) | 1.24 fold enrichment (6-mer frequency, TF over GST control) | 1.25 fold enrichment (6-mer frequency, TF over GST control) | 1.26 fold enrichment (6-mer frequency, TF over GST control) | 1.17 fold enrichment (6-mer frequency, TF over GST control)
7 | CAATTG | 1.32 fold enrichment (6-mer frequency, TF over GST control) | 1.19 fold enrichment (6-mer frequency, TF over GST control) | 1.26 fold enrichment (6-mer frequency, TF over GST control) | 1.14 fold enrichment (6-mer frequency, TF over GST control) | 1.28 fold enrichment (6-mer frequency, TF over GST control) | 1.27 fold enrichment (6-mer frequency, TF over GST control) | 1.25 fold enrichment (6-mer frequency, TF over GST control) | 1.16 fold enrichment (6-mer frequency, TF over GST control) | 1.23 fold enrichment (6-mer frequency, TF over GST control)
8 | ATATTG | 1.25 fold enrichment (6-mer frequency, TF over GST control) | 1.31 fold enrichment (6-mer frequency, TF over GST control) | 1.32 fold enrichment (6-mer frequency, TF over GST control) | 1.25 fold enrichment (6-mer frequency, TF over GST control) | 1.31 fold enrichment (6-mer frequency, TF over GST control) | 1.3 fold enrichment (6-mer frequency, TF over GST control) | 1.28 fold enrichment (6-mer frequency, TF over GST control) | 1.28 fold enrichment (6-mer frequency, TF over GST control) | 1.29 fold enrichment (6-mer frequency, TF over GST control)
